Results as given in PubChem BioAssay AID1159580 (chemical genetic matrix, 2015).
About 2,000 (36%) of roughly 5,500 compounds were called active. Another 18% or so got no clear call; they are omitted. Rule as the data show it: active = normalized growth mostly below about 0.91 (no sharp cut-off); inconclusive = no clear call, values can overlap the other calls; inactive = mostly above about 0.92. This is one part of the list.

Assay: chemical genetic growth profiling, strain panel (AID 1159580);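 also: tested at 20 µM; growth read once vehicle control cultures reached saturation at 30 °C; 1 = growth at the plate median or of vehicle wells; lower values mean less growth of the strain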
Conditions: growth OD

Measured: normalized growth

CC(C)=CCC[C@](C)(O)C1CC=C(C)CC1 (some centres not stated)
inactive: S. cerevisiae deletion strains, locus YJR043C, strain POL32, hits give low values 1.01 | S. cerevisiae deletion strains, locus YJR066W, strain TOR1, hits give low values 0.953 | S. cerevisiae deletion strains, locus YKL009W, strain mrt4, hits give low values 0.962 | S. cerevisiae deletion strains, locus YKL068W, hits give low values 1.01 | S. cerevisiae deletion strains, locus YKL085W, strain MDH1 (second series), hits give low values 0.991 | S. cerevisiae deletion strains, locus YKL085W, strain MDH1, hits give low values 0.991 | S. cerevisiae deletion strains, locus YKL160W, strain elf1, hits give low values 1 | S. cerevisiae deletion strains, locus YKR001C, strain vps1, hits give low values 0.902 | S. cerevisiae deletion strains, locus YKR026C, strain gcn3, hits give low values 0.976 | S. cerevisiae deletion strains, locus YKR091W, strain srl3, hits give low values 0.98 | S. cerevisiae deletion strains, locus YLL001W, strain dnm1, hits give low values 0.992 | S. cerevisiae deletion strains, locus YLL026W, hits give low values 0.992 | S. cerevisiae deletion strains, locus YLL041C, strain sdh2, hits give low values 0.997 | S. cerevisiae deletion strains, locus YLR027C, strain aat2, hits give low values 0.969 | S. cerevisiae deletion strains, locus YLR039C, strain RIC1, hits give low values 0.964 | S. cerevisiae deletion strains, locus YLR058C, strain SHM2, hits give low values 1.03 | S. cerevisiae deletion strains, locus YLR102C, strain apc9, hits give low values 0.986 | S. cerevisiae deletion strains, locus YLR113W, strain HOG1, hits give low values 1.02 | S. cerevisiae deletion strains, locus YLR221C, strain rsa3, hits give low values 0.982 | S. cerevisiae deletion strains, locus YLR258W, strain gsy2, hits give low values 0.978 | S. cerevisiae deletion strains, locus YLR262C, strain YPT6 (second series), hits give low values 0.998 | S. cerevisiae deletion strains, locus YLR262C, strain YPT6, hits give low values 0.966 | S. cerevisiae deletion strains, locus YLR268W, strain sec22, hits give low values 0.991 | S. cerevisiae deletion strains, locus YLR320W, strain mms22, hits give low values 0.984 | S. cerevisiae deletion strains, locus YLR330W, strain CHS5, hits give low values 1.02 | S. cerevisiae deletion strains, locus YLR342W, strain FKS1 (second series), hits give low values 0.995 | S. cerevisiae deletion strains, locus YLR342W, strain FKS1, hits give low values 0.98 | S. cerevisiae deletion strains, locus YLR357W, strain rsc2, hits give low values 0.944 | S. cerevisiae deletion strains, locus YLR370C, strain arc18, hits give low values 0.96 | S. cerevisiae deletion strains, locus YLR371W, strain rom2, hits give low values 1 | S. cerevisiae deletion strains, locus YLR384C, strain iki3, hits give low values 0.971 | S. cerevisiae deletion strains, locus YLR418C, strain cdc73, hits give low values 0.982 | S. cerevisiae deletion strains, locus YML016C, strain PPZ1, hits give low values 1.01 | S. cerevisiae deletion strains, locus YML032C, strain rad52, hits give low values 0.992 | S. cerevisiae deletion strains, locus YML120C, strain ndi1, hits give low values 0.988 | S. cerevisiae deletion strains, locus YML124C, strain tub3, hits give low values 1 | S. cerevisiae deletion strains, locus YMR058W, strain fet3, hits give low values 0.97 | S. cerevisiae deletion strains, locus YMR078C, strain ctf18, hits give low values 0.976 | S. cerevisiae deletion strains, locus YMR125W, strain sto1, hits give low values 0.967 | S. cerevisiae deletion strains, locus YMR129W, hits give low values 0.992 | S. cerevisiae deletion strains, locus YMR205C, strain PFK2, hits give low values 0.983 | S. cerevisiae deletion strains, locus YMR223W, strain ubp8, hits give low values 0.991 | S. cerevisiae deletion strains, locus YMR231W, strain pep5, hits give low values 0.965 | S. cerevisiae deletion strains, locus YMR307W, strain GAS1, hits give low values 1.13 | S. cerevisiae deletion strains, locus YNL067W, strain RPL9B, hits give low values 1.01 | S. cerevisiae deletion strains, locus YNL071W, strain lat1, hits give low values 0.98 | S. cerevisiae deletion strains, locus YNL153C, strain GIM3, hits give low values 1.01 | S. cerevisiae deletion strains, locus YNL183C, strain NPR1, hits give low values 0.954 | S. cerevisiae deletion strains, locus YNL209W, strain ssb2, hits give low values 0.98 | S. cerevisiae deletion strains, locus YNL233W, strain BNI4, hits give low values 1.04 | S. cerevisiae deletion strains, locus YNL248C, strain rpa49, hits give low values 0.978 | S. cerevisiae deletion strains, locus YNL250W, strain rad50, hits give low values 1 | S. cerevisiae deletion strains, locus YNL271C, strain bni1, hits give low values 0.988 | S. cerevisiae deletion strains, locus YNL298W, strain CLA4, hits give low values 1.01 | S. cerevisiae deletion strains, locus YNL307C, strain MCK1, hits give low values 0.983 | S. cerevisiae deletion strains, locus YNL322C, strain KRE1 (second series), hits give low values 0.982 | S. cerevisiae deletion strains, locus YNR049C, strain mso1, hits give low values 0.979 | S. cerevisiae deletion strains, locus YNR052C, strain pop2, hits give low values 0.994 | S. cerevisiae deletion strains, locus YOL012C, strain htz1 1.39 | S. cerevisiae deletion strains, locus YOL147C, strain pex11, hits give low values 0.981 | S. cerevisiae deletion strains, locus YOR001W, strain rrp6, hits give low values 0.975 | S. cerevisiae deletion strains, locus YOR061W, strain CKA2, hits give low values 1.03 | S. cerevisiae deletion strains, locus YOR069W, strain VPS5, hits give low values 1.02 | S. cerevisiae deletion strains, locus YOR070C, strain gyp1, hits give low values 1.02 | S. cerevisiae deletion strains, locus YOR080W, strain dia2, hits give low values 0.979 | S. cerevisiae deletion strains, locus YOR083W, strain WHI5, hits give low values 0.987 | S. cerevisiae deletion strains, locus YOR106W, strain vam3, hits give low values 0.947 | S. cerevisiae deletion strains, locus YOR136W, strain idh2, hits give low values 0.992 | S. cerevisiae deletion strains, locus YOR144C, strain elg1, hits give low values 0.989 | S. cerevisiae deletion strains, locus YOR184W, strain ser1, hits give low values 0.994 | S. cerevisiae deletion strains, locus YOR231W, strain MKK1, hits give low values 0.993 | S. cerevisiae deletion strains, locus YOR265W, strain rbl2, hits give low values 0.98 | S. cerevisiae deletion strains, locus YOR270C, strain vph1, hits give low values 0.932 | S. cerevisiae deletion strains, locus YOR290C, strain snf2, hits give low values 0.969 | S. cerevisiae deletion strains, locus YOR316C, strain cot1, hits give low values 0.986 | S. cerevisiae deletion strains, locus YPL051W, strain arl3, hits give low values 0.981 | S. cerevisiae deletion strains, locus YPL055C, strain LGE1, hits give low values 1.04 | S. cerevisiae deletion strains, locus YPL078C, strain atp4, hits give low values 0.988 | S. cerevisiae deletion strains, locus YPL106C, strain sse1, hits give low values 0.981 | S. cerevisiae deletion strains, locus YPL240C, strain hsp82, hits give low values 0.977 | S. cerevisiae deletion strains, locus YPL256C, strain CLN2, hits give low values 0.99 | S. cerevisiae deletion strains, locus YPR119W, strain clb2, hits give low values 1.01 | S. cerevisiae deletion strains, locus YPR141C, strain kar3, hits give low values 1 | S. cerevisiae deletion strains, locus YPR163C, strain tif3, hits give low values 0.973 | S. cerevisiae deletion strains, locus YPR167C, strain met16, hits give low values 1.02 | S. cerevisiae deletion strains, strain wtn01, hits give low values 0.974 | S. cerevisiae strains, strain wild type, hits give low values 1.02
